Measurements taken from PubChem BioAssay AID1259313 (Sanford-Burnham Center for Chemical Genomics, 2017).
The whole screen tested about 340,000 compounds, of which about 8,500 (2.5%) were called active. The sample holds actives, similar compounds and a random draw of the others, so the mix is not that of the screen.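 The calls were made as follows: active = melting temperature shift of at least 10% of the positive control shift, at one fixed dose; inactive = the rest.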

tested on: Glutamate receptor ionotropic, NMDA 3A (GRIN3A) ligand-binding domain; assay: binders of NR3A ligand-binding domain, primary screen, biophysical, differential scanning fluorimetry, uHTS (AID 1259313); details: NR3A LBD differential scanning fluorimetry, at 25 µM, stronger effect = higher value, 0% = protein alone, 100% = glycine-bound protein

Tm shift relative to glycine control, active:
Cc1csc(NC(=S)Nc2cccc(Cl)c2)n1 16.9%, N#Cc1c(N)n(CCOC(=O)c2ccc(Cl)cc2)c2nc3ccccc3nc12 35.9%, O=C(CCCCCn1c(=S)[nH]c2cc3c(cc2c1=O)OCO3)N1CCN(c2ccc(F)cc2)CC1 11.6%, CCc1nc(Nc2ccc(NC(C)=O)cc2)c2oc3ccccc3c2n1 10%, O=C(Nc1ccc(Cl)c(Cl)c1)N1CC=C(c2ccccc2)CC1 12.9%, O=C(NC(=S)Nc1cccc2c(O)cccc12)c1cccc(Br)c1 23.1%, NS(=O)(=O)c1ccc(Nc2nc(-c3ccccc3)cs2)cc1 15.5%, O=C1/C(=C\c2ccc(O)cc2)CCC1CNc1ccc(Cl)cc1 (configuration not stated) 21.3%, Cc1cc(N=Nc2ccc3ccccc3c2)ccc1O 28.8%, O=C(Nc1ccc(Cl)cc1)Nc1nnc(/C=C/c2ccccc2)s1 10.2%, COC(C(=O)Nc1ccc(S(=O)(=O)Nc2ccc(C)c(C)c2)cc1)c1ccccc1 (configuration not stated) 16.2%, O=C(COC(=O)CSc1nnc(-c2ccc(Cl)cc2)o1)Nc1cc(Cl)cc(Cl)c1 19.4%, COc1cc(C(=O)Nn2c(O)c(C3=c4ccccc4=NC3=O)sc2=S)ccc1O 11.1%

Tm shift relative to glycine control, inactive:
COc1ccc(CN2CC(C(=O)NCCc3ccc(Cl)cc3)CC2=O)cc1 (configuration not stated) -2.13%, Cc1ccc(NC(=O)CSc2nn3c(=O)c(C)nnc3s2)cc1Cl -1.28%, O=C1c2ccccc2C(=O)C1C(=O)C1CC1 1.97%, COC(=O)C1=C(C)N(Cc2ccccc2)C(=NCCCOC(C)C)N[C@H]1c1ccccc1 -2.6%, NS(=O)(=O)c1ccc(CCNc2nc(C(F)(F)F)nc3ccccc23)cc1 -7.08%, O=C(CN1CCN(S(=O)(=O)c2ccc(Cl)s2)CC1)NCc1ccc(Cl)cc1 -1.27%, CCN1CCN(c2nc(Nc3cc(OC)ccc3OC)nc(Nc3cc(OC)ccc3OC)n2)CC1 -2.4%, CC1CCCC(NC(=O)c2cc(S(=O)(=O)N3CCCCC3)ccc2Cl)C1C (configuration not stated) -1.61%, CSCCC(NC(=O)c1ccc(Cl)cc1Cl)C(=O)NNC(=O)c1csc(N2CCOCC2)n1 (configuration not stated) -1.92%, CCOc1ccc(-c2cc(C(=O)N/N=C/c3ccc(O)cc3)c3ccccc3n2)cc1 3.69%, Cc1cccc(N=C2NC(=O)CS2)c1C 5.95%, O=C(Nc1ccc(N2CCOCC2)nc1)c1c(F)cccc1F 1.58%, COc1ccc(C(=O)N2CCCCC2C(=O)Nc2ccc(-n3nc(C)cc3C)cc2)o1 (configuration not stated) 6.75%, CC(=O)Nc1ccc(CN2CCC(Oc3ccc(C(=O)N4CCCC4)cc3)CC2)cc1 0.37%, O=C(c1ccc(F)cc1)N1CCC(n2nnc3ccccc32)CC1 3.22%, C[C@@H]1ON(C)[C@H]2C[C@H]3c4cc(N5CCN(C)CC5)ccc4CCN3C(=O)[C@@H]12 2.38%, CCCCCc1nnc(NC(=O)c2ccc(=O)n(C)n2)s1 -0.62%, CC(OC(=O)c1cc2ccccc2[nH]1)C(=O)N(C)c1ccccc1 (configuration not stated) -1.09%, CN(C)C=NC(=O)c1cccn1-c1ncc(C(F)(F)F)cc1Cl -1.59%, CCC(Oc1ccccc1C)C(=O)Nc1ccc(S(=O)(=O)Nc2cc(C)on2)cc1 (configuration not stated) 3.83%, CCOC(=O)N1CCN(S(=O)(=O)c2ccc(Br)cc2)CC1 -0.87%, Cc1cc(Cl)c2oc(C(=O)NC(C)c3ccncn3)c(C)c2c1 (configuration not stated) -2.04%, Cn1cc(Cl)c(C(=O)NNC(=S)Nc2cccc(Cl)c2)n1 -11.3%, N#C/C(=C\c1ccccc1)c1n[nH]c(Cn2cncn2)n1 -0.2%, COc1cccc(NC(=O)COC(=O)/C=C/c2ccco2)c1 -0.92%, NCC(=O)c1cccc2ccc[n+]([O-])c12 7.2%, Cc1ccc2[nH]cc(CCNC(=O)c3ccc([N+](=O)[O-])cc3)c2c1 9.11%, O=C(CNC(=O)c1ccc(Br)o1)Nc1ccccc1 2.09%, N#CCC(=O)N/N=C/c1cn(Cc2ccc3ccccc3c2)c2ccccc12 8.21%, CN(C)N=Nc1ccc2nc[nH]c2c1 -1.21%, COc1cc(NC(=O)CSC(=S)N2CCCC2)c(OC)cc1Cl -1.06%, Cc1ccc(CC(=O)Nc2ccc(OC(F)F)c(Cl)c2)cc1C 3.08%, Cn1c(C(=O)OC(C(=O)NC2CCCCC2)c2ccccn2)cc2sccc21 (configuration not stated) -2.22%, COC(=O)c1ccc(/C=N/OCC(=O)Nc2cc(F)ccc2F)cc1 1.06%, O=C(O)C#Cc1cccc2ccccc12 -2.09%, CCOc1[nH]n(-c2ccc(Cl)cc2)c(=O)c1C=Nc1ccc(O)cc1 5.05%, CCn1c(CSc2nc(C)cc(C)n2)nnc1SCC(N)=O 1.48%, Cc1ccc(-c2nn(-c3ccccc3)cc2C(=O)NCCCN2CCCC2=O)cc1 -0.51%, COc1ccc2ccccc2c1CNc1nnnn1C 0.15%, O=C(O)c1cccnc1Sc1ncnc2sc3c(c12)CCC3 -2.96%, Cc1cc(C)c2c(c1)c(C)cc1nnc(SCC(=O)NCc3ccco3)n12 9.65%, O=C1NC(c2ccccc2)Cc2ccncc21 (configuration not stated) 0.42%, CCCCCCC(=O)Nc1nc(C)c(-c2csc(Nc3cccc(OC)c3)n2)s1 4.39%, Cc1cc(NC(C)C)n2c(nc3ccccc32)c1C#N 0.92%, CCN(C(=O)CSc1nnc(-c2ccc(OC(F)F)cc2)n1N)C1CCS(=O)(=O)C1 (configuration not stated) 0.42%, CCOc1cc(/C=N/Nc2cc(C)nc3ccc(C)cc23)ccc1O -6.31%, Cc1ccc(C)c(OCCC(=O)OCC(=O)c2ccc3c(c2)NC(=O)CO3)c1 1.04%, Clc1ccc(Cc2nnc(-c3cccs3)o2)cc1 -0.55%, CC(C)Oc1ccc(/C=N/NC(=O)c2nnn(-c3nonc3N)c2CN(C)C2CCCCC2)cc1 2.01%
